PubChem BioAssay (NCATS)
Inconclusive results are not listed. A number with no mark means an inactive call. Calls of active or inactive are those of the source. The call rests on the fitted dose curve; in most records, active means well fitted curve in the direction sought with a large enough effect; inconclusive means small, poorly fitted or top-dose-only effect, or another doubt; inactive means no such curve, though single readings can be large; an effect the other way counts as inactive or inconclusive.

Experiments:
[1] = tested on: JEG-3; assay: Primary qHTS to identify gynecologic anti-cancer compounds using libraries of approved drugs and bioactive compounds (AID 1345084); details: Gynecologic cancer cell panel viability, ATPlite luminescence, 48 h; series mostly up to 57.5 µM; further: nearly all actives have a fitted effect of over 55% in size
How it was run: (§1)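 Five-point cytotoxicity, 48 h drug exposure at 37 C, 5% CO2, on cells seeded 16 h beforehand. ATP content read by ATPlite luminescence.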

[2] = tested on: OV90; assay: as above; details: Gynecologic cancer cell panel viability, ATPlite luminescence, 48 h; series mostly up to 57.5 µM
How it was run: as §1

[3] = tested on: PA-1; assay: as above; details: Gynecologic cancer cell panel viability, ATPlite luminescence, 48 h; series mostly up to 57.5 µM
How it was run: as §1

[4] = tested on: Tov112D; assay: as above; details: Gynecologic cancer cell panel viability, ATPlite luminescence, 48 h; series mostly up to 57.5 µM
How it was run: as §1

[5] = tested on: Tov-21-G; assay: as above; details: Gynecologic cancer cell panel viability, ATPlite luminescence, 48 h; series mostly up to 57.5 µM
How it was run: as §1

[6] = tested on: SKOV3; assay: as above; details: Gynecologic cancer cell panel viability, ATPlite luminescence, 48 h; series mostly up to 57.5 µM
How it was run: as §1

[7] = qHTS assay to identify inhibitors of the type 1 interferon - major histocompatibility complex class I in skeletal muscle: Counter screen cell viability and HiBit confirmation (AID 1347412); details: iHSKM muscle cells + IFN-b, HiBiT or CellTiter-Glo, 24 h; for Potency: HiBiT; for activity change, negative = inhibition: Viability, at 45.9 µM (top of the series); on all read-outs here: nearly all actives have a fitted effect of over 60% in size
How it was run: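 HLA-B*08:01–HiBiT knock-in immortalized human myoblasts (C25cl48) stimulated with 4.0 ng/ml human IFN-beta and dosed with compound in a 12-point 1:3 titration (top final 46 uM). After 24 hrs at 37 C, HiBiT lytic luminescence or CellTiter Glo ATP read out.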
On the % scale 0 is the no-effect control and ±100 the full control effect; potency means the concentration at half of the fitted maximal effect.

SMILES | Potency [1] | Potency [2] | Potency [3] | Potency [4] | Potency [5] | Potency [6] | Potency [7] | activity change, negative = inhibition [7]
CC(=O)Nc1sc2c(c1-c1nc3ccccc3s1)CNC2 | inactive | inactive | 31.6 µM (active) | inactive | – | – | – | –
CCc1cc2c(cc1N1CCC(N3CCOCC3)CC1)C(C)(C)c1[nH]c3cc(C#N)ccc3c1C2=O | inactive | inactive | inactive | inactive | inactive | – | – | –
C=CC(=O)N1CCC[C@@H](n2nc(-c3ccc(Oc4ccccc4)cc3)c3c(N)ncnc32)C1 | inactive | inactive | inactive | inactive | inactive | – | – | –
Cn1c2ccccc2c2c3c(c4c5ccccc5n(CCC#N)c4c21)CNC3=O | inactive | inactive | – | inactive | – | 17.8 µM (active) | – | –
C#Cc1cccc(Nc2ncnc3cc(OC)c(OCCCCCCC(=O)NO)cc23)c1 | 10 µM (active) | 5.62 µM (active) | 5.01 µM (active) | 7.08 µM (active) | 10 µM (active) | 8.91 µM (active) | 2.49 µM (active) | -17%
CNC(=O)c1nn(C)c2c1C(C)(C)Cc1cnc(Nc3ccc(N4CCN(C)CC4)cc3)nc1-2 | 11.2 µM (active) | – | 2.24 µM (active) | 2.24 µM (active) | – | – | 1.98 µM (active) | 28.9%
CCc1c2c(nc3ccc(O)cc13)-c1cc3c(c(=O)n1C2)COC(=O)[C@]3(O)CC | 8.91 µM (active) | 1.78 µM (active) | – | – | 3.16 µM (active) | – | 1.4 µM (active) | -11.1%
Nc1nc(Nc2ccc(S(N)(=O)=O)cc2)nn1C(=O)c1c(F)cccc1F | inactive | – | 28.2 µM (active) | – | – | inactive | 2.49 µM (active) | 19%
